# High-throughput results: PubChem BioAssay, National Center for Advancing Translational Sciences (NCATS)
# SARS PLP yeast: blocks SARS-CoV papain-like protease in a yeast assay. S. cerevisiae expressing SARS-CoV PLpro, growth rescue. Potency, µM (top dose mostly 32.9 µM), without a hit: top-dose activity, positive = growth rescue, hits mostly activators. hit rate 0.19% among 330,000. AID 485353; calls by dose curve; also: potency is read from the fitted curve at half-maximal effect; 0% is about no effect; nearly all actives have a fitted effect of over 55% in size
# AMA1 RON2 block: disrupts binding of P. falciparum AMA1 to RON2. AlphaScreen AMA1-biotinylated RON2 peptide binding. Potency, µM (series often up to 58.2 µM), inactives show at the highest dose activity change, negative = inhibition, most hits filed as inhibitors. hit rate 0.2% among 360,000. AID 720542;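 also: potency is read from the fitted curve at half-maximal effect; 0% = vehicle wells and -100% = peptide control; nearly all actives have a fitted effect of over 45% in size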
#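 AMA1 (3D7) with his tag at 25 nM final met compounds first, then biotinylated RON2 peptide at 25 nM; detection used donor plus acceptor beads, 10 µg/mL apiece, read by AlphaScreen after 30 min at room temperature.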
# AmpC inh detg: AmpC beta-lactamase inhibition with detergent present. Potency, µM (doses to about 114 µM), inactives show at the top dose activity change, negative = inhibition, most hits filed as inhibitors. hit rate 0.041% among 370,000. AmpC hydrolysis of nitrocefin, absorbance 480 nm, 0.01% Triton. P00811;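 also: potency is read from the fitted curve at half-maximal effect; 0% = no-compound wells and -100% = no-enzyme wells; nearly all actives have a fitted effect of over 25% in size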
# Target sequence (P00811 whole entry, looked up): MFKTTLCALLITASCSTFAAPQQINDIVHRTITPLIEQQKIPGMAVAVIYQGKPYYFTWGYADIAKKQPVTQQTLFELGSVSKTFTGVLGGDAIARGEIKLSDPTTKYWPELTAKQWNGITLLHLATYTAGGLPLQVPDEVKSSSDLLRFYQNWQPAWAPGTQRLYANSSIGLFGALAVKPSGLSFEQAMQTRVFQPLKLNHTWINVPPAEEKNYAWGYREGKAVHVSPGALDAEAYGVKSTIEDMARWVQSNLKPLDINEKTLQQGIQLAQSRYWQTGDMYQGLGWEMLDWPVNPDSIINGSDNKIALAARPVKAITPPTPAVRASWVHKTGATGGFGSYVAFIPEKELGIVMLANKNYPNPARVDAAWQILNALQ
#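 AmpC (5.3 nM in the dispensed reagent) in 20 mM phosphate pH 7.0 with 0.01% (detergent screen) or 0.0001% Triton X-100 was preincubated with compounds for 15 min at room temperature. Nitrocefin was then added from an 800 uM solution, and hydrolysis was followed at 480 nm.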
# Cycloheximide cs: counter-screen for Shiga toxin inhibitors: cycloheximide protein synthesis inhibition; cell reporter, cycloheximide protein synthesis inhibition counterscreen; max response, %; hit rate 12% among 300,000; AID 2314; in the data active = max response mostly above about 13%, no sharp cut-off; inactive = mostly below about 14%; also: read at 38.3 µM for the half of the compounds with a filed dose; 0% is about no effect
# AmpC no deterg: AmpC beta-lactamase inhibition without detergent | Potency, µM (doses to about 57.1 µM), for inactives: at the top dose activity change, negative = inhibition, most hits filed as inhibitors | P00811 | AID 485341 | hit rate 0.52% among 330,000 | AmpC nitrocefin hydrolysis, absorbance 480 nm, 0.0001% Triton;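 also: potency is read from the fitted curve at half-maximal effect; plate controls were no compound for no effect and no enzyme for full effect; nearly all actives have a fitted effect of over 20% in size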
#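 20 mM phosphate pH 7.0 + 0.01% (detergent screen) or 0.0001% Triton X-100; 5.3 nM AmpC reagent; cpd preinc 15 min RT; nitrocefin (800 uM stock) to start; A480 q20 s × 4 min; Activity was normalised to no-enzyme and no-compound control wells.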
# Shiga toxin inh: inhibitors of Shiga toxin in Vero cells; hit rate 9.2% among 290,000; inhibition, % at 38.7 µM; AID 2315; Vero cells, Shiga toxin protein synthesis inhibition reporter; in the data active = inhibition mostly above about 28%, no sharp cut-off; inactive = mostly below about 43%; also: 0% is about no effect
# Active calls of the source: *; ? = inconclusive; . = no result given; + = active, no number; [ ] = another dose, or the depositor's remark. The full list was thinned out, with hits kept by preference. Unless noted, calls follow the shape of the dose curve; as a rule, active = well fitted curve in the direction sought with a large enough effect; inconclusive = small, poorly fitted or top-dose-only effect, or another doubt; inactive = no such curve, though single readings can be large; an effect the other way counts as inactive or inconclusive.
SMILES,SARS PLP yeast,AMA1 RON2 block,AmpC inh detg,Cycloheximide cs,AmpC no deterg,Shiga toxin inh
O=C1COc2ccc(C(=O)COC(=O)Cc3ccsc3)cc2N1,0.9%,-0.1%,1.4%,11.0*,-31.4%,20.8
COc1nc(Nc2ccc(C(C)=O)cc2)nc(OC)n1,-2.5%,-2.5%,6.2%,18.0*,-18.5%,52.8*
CCc1ccc(N/C(SCc2cccc(F)c2)=C(/C#N)C(=O)NCc2ccco2)cc1,-7.8%,-3.0%,0.4%,21.0*,-40.6%,28.8
O=c1[nH]c2ccc(Br)cc2c(-c2ccccc2)c1N1CCOCC1,?,-3.6%,?,-0.8,1µM*,-5.9
O=C(O)c1ccc2c(c1)C1C(Cl)C(Sc3ccccc3[N+](=O)[O-])CC1C(c1cccc([N+](=O)[O-])c1)N2 (stereo not drawn),0.0%,-29.1%,-14.1%,-3.4,17.8µM*,-6.5
COc1ccc(N=Cc2sc(O)c3ccccc23)cc1,-6.6%,9.5%,-7.8%,66.1*,?,87.2*
O=C(COC(=O)C1CCN(S(=O)(=O)c2cccs2)CC1)Nc1ccc(F)c(F)c1F,-2.7%,7.5%,?,.,-16.9%,.
Cc1nc2ccccc2c(=O)n1-c1cccc(NS(=O)(=O)c2ccccc2)c1,-1.6%,-0.8%,?,.,-24.4%,.
Cc1ccc(/C=C/C(=O)Nc2ccc(S(=O)(=O)Nc3ncccn3)cc2)cc1,-0.3%,13.6%,-4.3%,-2.8,-7.9%,15.8
COc1ccc(/C=C(/C#N)C(=O)Nc2ccccc2C)cc1C(=O)O,2.3%,-15.0%,-5.8%,-0.4,-14.0%,-3.7
CC1(C(=O)Nc2ccc3c(c2)OCO3)CCN1C(=O)c1ccco1 (stereo not drawn),.,-4.8%,.,.,.,.
O=C(CSc1nnc(-c2c[nH]c3ccccc23)o1)N1c2ccccc2CCc2ccccc21,-0.5%,-8.1%,1.3%,9.4,0.6%,10.5
CCOC(=O)/C(C#N)=C(C)/C=C1\Sc2ccccc2N1CC,0.9%,-2.6%,?,13.5,-4.7%,-5.6
Cc1[nH]n(-c2ccc(Cl)cc2)c(=O)c1N=Nc1cccnc1,-1.1%,-4.1%,0.6%,8.1,-15.1%,5.0
O=C(O)c1ccc2c(c1)C(=O)N(c1ncccn1)C2=O,11.6%,-1.6%,-4.8%,-5.1,-14.2%,-12.8
Cc1cccc(-n2ncc3c(NCCCn4ccnc4)ncnc32)c1,-4.4%,-3.7%,2.5%,61.8*,-8.2%,74.5*
COc1ccc(N2CCN(C(=O)c3ccc4c(=O)n5c(nc4c3)CCCCC5)CC2)cc1,-13.1%,-17.5%,0.6%,0.5,90.3%,-15.1
COc1ccc(-c2noc(CCCC(=O)NC3CCCCC3)n2)cc1,-1.6%,0.2%,5.0%,-2.3,26.9%,3.5
Oc1ccc(Cl)cc1-c1cc(-c2ccccc2)n[nH]1,-23.8%,119.8%,?,17.6*,?,31.4
COc1ccc(CC(C(=O)Nc2cccc(F)c2)c2nn[nH]n2)c(OC)c1 (stereo not drawn),-5.0%,-9.2%,?,16.8*,-20.1%,38.0
Cc1ccc(NC(=S)N2CCCCCC2)cc1,0.3%,7.4%,-8.6%,37.4*,-8.6%,74.7*
CCn1cc(C(=O)c2cccs2)c2ccccc21,-3.6%,13.7%,-3.2%,0.9,?,-47.9
Cc1ccc(S(=O)(=O)NCc2ccccc2)cc1C(=O)N(C)CC(=O)Nc1ccccc1Br,.,97.1%,.,.,.,.
CCc1ccc(OCC(=O)Nc2ncc3c(n2)CC(C)(C)CC3=O)cc1,-1.7%,0.1%,5.0%,-6.5,-19.9%,-16.7
O=C(CON=C1c2ccccc2-c2ccccc21)NC12CC3CC(CC(C3)C1)C2,-14.8%,-2.9%[11.6 µM],-5.3%,-1.3,-10.9%,17.6
SMILES,SARS PLP yeast,AMA1 RON2 block,AmpC inh detg,Cycloheximide cs,AmpC no deterg,Shiga toxin inh
COc1cc(SC)ccc1C(=O)N1CCN(Cc2ccccc2)CC1,0.9%,-2.1%,-3.3%,-1.9,67.2%,-13.8
Cc1ccc(SCCN2CCC(C(C)(C)C)CCC2=O)cc1 (stereo not drawn),15.1%,8.6%,?,25.4*,85.8%,42.1*
O=C(CSc1nnc(-c2ccc(F)cc2)o1)N1CCCCC1,-1.4%,-0.3%,?,26.8*,-9.2%,67.4*
O=C(NCc1ccc(Cl)cc1)c1cc2c(s1)-c1ccccc1SC2,.,.,-3.0%,.,.,.
CC(=O)Nc1c(O)nc(SCC(=O)Nc2cccc(C)c2)[nH]c1=O,0.2%,31.6%,4.0%,-6.6,-11.6%,-12.0
O=C(NC(=S)NCC1CCCO1)c1ccco1 (stereo not drawn),3.4%,2.9%,2.2%,15.9,-30.6%,15.6
O=C(CSc1nnc(CNC(=O)c2ccco2)o1)Nc1ccc(F)cc1F,-2.8%,27.3%,-3.1%,-0.6,-19.5%,-11.6
COC(=O)c1ccccc1NN=Nc1ccccc1[N+](=O)[O-],.,-6.5%,.,.,.,.
CCOc1ccc(C2=C/C(=C/c3cccnc3)C(=O)O2)cc1,2.2%,17.2%,-1.7%,8.1,-2.8%,-0.9
O=C1COc2ccc(C(=O)COC(=O)Cc3ccccc3F)cc2N1,1.6%,-1.3%,2.0%,3.9,-14.9%,31.7
O=C(c1scc2c1CCCC2)N1CCOCC1,3.5%,2.7%,-12.2%,-3.3,-4.6%,3.5
O=C(Nc1ccn(Cc2c(F)c(F)cc(F)c2F)n1)c1ccc(COc2ccc(Cl)cc2Cl)o1,4.9%,-5.7%,-6.6%,7.9,-6.9%,12.6
COc1ccccc1N=Nc1ccc(N)c(C)c1,-0.9%,?,1.6%,32.4*,-1.2%,91.3
CCCC(=O)N(c1ccc2oc(C)c(C(C)=O)c2c1)S(=O)(=O)c1ccc(CC)cc1,.,.,-7.1%,.,.,.
CC(C)Nc1ncnc2c1cnn2-c1ccccc1,-40.9%,-1.7%,3.9%,23.3*,-13.8%,24.1*
O=C(Nc1ccc(/C=C/c2nc3ccccc3o2)cc1)c1c(F)cccc1F,-0.8%,7.6%,?,28.4*,-35.3%,+
C(=Cc1nc2ccccc2o1)c1ccc2c(c1)OCO2,.,14.6%,.,.,.,.
CCOC(=O)c1cnn(-c2cccc(Cl)c2)c1N,-3.3%,-14.9%,?,34.4*,-8.3%,60.8*
COc1ccc(C(=O)Nc2cc(OCc3ccccc3)c(Cl)cc2Cl)cc1,1.7%,-0.2%,?,0.6,-7.8%,5.0
N/C(=N\OC(=O)/C=C/c1ccccc1Cl)c1ccncc1,-6.5%,-1.0%,-13.2%,66.5*,-18.1%,137.4*
CN(C)c1ccc(C=C2C=C(c3ccccc3)OC2=O)cc1,.,8.91µM*,.,.,.,.
CCCc1[nH]nc2c1C(c1ccc(OC(=O)N3CCOCC3)cc1)C(C#N)=C(N)O2 (stereo not drawn),3.4%,5.1%,3.9%,-0.2,-11.1%,-19.7
Cc1c(NS(=O)(=O)c2cc(C(=O)NCc3cccnc3)ccc2Cl)c(=O)n(-c2ccccc2)n1C,0.4%,-6.5%,.,.,-13.9%,.
Oc1ccc(F)cc1-c1cc(-c2ccc3c(c2)OCCO3)n[nH]1,-2.3%,30.8%,-2.2%,42.2*,-38.3%,90.2*
Cc1ccc(-c2cc(-c3ccc(F)cc3)n[nH]2)c(O)c1,-17.4%,87.8%,-7.3%,50.7*,-25.8%,101.1*
COc1ccc(-n2ncc3c(Nc4cccc(C)c4)ncnc32)cc1,3.1%,45.3%,-1.0%,15.2*,-34.1%,108.8*
